Screening data as filed in PubChem BioAssay.
Only some compounds are listed: those with a hit (about 3.2% of all), similar ones and a draw of the others.
Rtt109 HAT inh: C. albicans Rtt109 histone acetyltransferase inhibition | Q5AAJ8 | purified Rtt109/Vps75, ThioGlo CoA-SH fluorescence, 4 h | inhibition, % at 34.9 µM | hit rate 0.16% among 330,000;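 active = inhibition of at least 50% in every replicate; inconclusive = best replicate reaches 50% inhibition but some replicates fall short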
DYRK1A inh: Dyrk1A (rat) kinase inhibition; Q63470; hit rate 0.43% among 310,000; inhibition, % at 12.5 µM; ADP-Glo luminescence, NFATc1 peptide; in the data active = inhibition above about 50%;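 note: plate controls were vehicle with enzyme for no effect and no enzyme for full effect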
dFosB act-1: enhances mouse delta FosB homodimer DNA binding. AID 493131. activation, % at 25 µM. purified delta FosB, TAMRA-CDK5 oligo fluorescence polarization; percent of positive-control signal above neutral wells. hit rate 0.99% among 340,000;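 active = mean activation above about 17%, with every replicate also reaching it, limit read from the data, passing the limit was not always enough; inconclusive = only one of the two conditions met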
SMARCA2 act: SMARCA2 function activation, primary screen; MG213 cells, MMTV-luciferase reporter, dexamethasone, overnight; hit rate 1% among 370,000; activation, % at 9.1 µM; AID 652017; in the data active = activation above about 7.8%;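 note: 0% = vehicle wells and 100% = reference activator wells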
CDK5 p35 inh: blocks human CDK5/p35 kinase activity; Q00535+Q15078; Recombinant CDK5/p35, ADP-Glo luminescence, 60 min; inhibition, % at 10 µM; hit rate 0.01% among 330,000;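 active = highest replicate inhibition of at least 50% and at least 75% of replicates reaching 50%; inconclusive = only one of the two criteria met; inactive = both criteria failed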;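 note: plate controls were DMSO neutral control for no effect and GW8510 at 10 µM for full effect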
Target sequence (Q00535 whole entry, looked up): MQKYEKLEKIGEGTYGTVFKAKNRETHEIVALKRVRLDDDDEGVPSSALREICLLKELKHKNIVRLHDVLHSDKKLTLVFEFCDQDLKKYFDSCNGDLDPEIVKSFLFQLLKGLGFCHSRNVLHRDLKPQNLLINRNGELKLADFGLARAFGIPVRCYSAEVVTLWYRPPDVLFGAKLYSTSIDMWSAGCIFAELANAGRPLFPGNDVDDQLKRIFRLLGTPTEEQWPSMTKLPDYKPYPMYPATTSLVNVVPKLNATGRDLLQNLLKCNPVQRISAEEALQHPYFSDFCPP
Target sequence (Q15078 whole entry, looked up): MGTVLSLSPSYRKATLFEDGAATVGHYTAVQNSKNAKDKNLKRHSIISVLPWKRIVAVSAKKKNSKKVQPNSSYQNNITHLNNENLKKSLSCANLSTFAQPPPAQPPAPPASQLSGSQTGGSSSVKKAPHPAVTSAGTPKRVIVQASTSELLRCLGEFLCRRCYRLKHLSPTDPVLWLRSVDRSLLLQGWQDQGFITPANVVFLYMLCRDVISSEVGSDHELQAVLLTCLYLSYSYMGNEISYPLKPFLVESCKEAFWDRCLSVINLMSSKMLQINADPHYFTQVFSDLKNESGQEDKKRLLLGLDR
esBAF inh: blocks esBAF chromatin remodeling in mouse ES cells | hit rate 2% among 350,000 | reporter increase, % at 12.5 µM | Bmi1-luciferase knock-in reporter, 24 h; 100% = twice the neutral-well signal | AID 602393; in the data active = activation above about 40%; inconclusive = no clear call, values can overlap the other calls;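 note: 0% = median of the plate's neutral control wells and 100% = double that signal; a rise in the Bmi1 reporter signal indicates esBAF inhibition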
dFosB act-2: delta FosB (mouse) homodimer activation. shares compounds with dFosB act-1. purified delta FosB, TAMRA-CDK5 oligo fluorescence polarization; normalised: neutral wells 0, positive control 100. activation, % at 24.9 µM. 2,400 tested, under 10 active. AID 588690;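 active = highest replicate activation at or above 34% and every replicate reaching that threshold; inconclusive = meets only one of the two criteria; inactive = meets neither criterion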;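 note: higher polarization means more probe DNA bound by delta FosB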
An asterisk follows results filed as active; ? = inconclusive; . = not tested or not shown.

SMILES	Rtt109 HAT inh	DYRK1A inh	dFosB act-1	SMARCA2 act	CDK5 p35 inh	esBAF inh	dFosB act-2
CN(C)CCN(C(=O)c1ccc(Br)s1)c1nc2cc3c(cc2s1)OCCO3	20	1	19*	-2	-3	.	2
COc1ccc(S(=O)(=O)Nc2ccc3c(c2)CC(=O)N([C@@H](C)CO)C[C@H](C)[C@H](CN(C)S(=O)(=O)c2cn(C)cn2)O3)cc1	.	.	.	.	.	-1	.
CCOc1ccc(-c2c(C(=O)N/N=C/c3ccc(C)s3)nnn2-c2nonc2N)cc1	17	-1	58*	.	3	-2	3
CN(CC1CCOCC1)C(=O)c1ccc2nc(Cc3cccc(Cl)c3)oc2c1	10	8	-2	-2	-2	.	.
Cc1c(O)ccc2c(CN3CCN(C/C=C/c4ccccc4)CC3)cc(=O)oc12	-66	-3	18*	0	0	.	7
CCOc1ccc(-c2nc(C#N)c(NCC3CCCO3)o2)cc1 (centres undefined)	.	4	-2	0	-1	8	.
O=C(Nc1ccc(F)cc1)N[C@H]1CC[C@H](CCNS(=O)(=O)c2ccccc2F)O[C@@H]1CO	.	.	.	.	.	3	.
C[C@H]1CCCCO[C@@H](CN(C)S(=O)(=O)c2ccccc2)[C@@H](C)CN([C@@H](C)CO)C(=O)c2cc(NS(=O)(=O)c3ccc(F)cc3)ccc2O1	.	.	.	.	.	-2	.
COc1ccc(NC(=O)N(C)C[C@@H]2Oc3ccc(NS(=O)(=O)c4cn(C)cn4)cc3CC(=O)N([C@@H](C)CO)C[C@@H]2C)cc1	.	.	.	.	.	1	.
COCCCNC(=O)c1c(NC(=O)C2COc3ccccc3O2)sc2c1CCCC2 (centres undefined)	-3	5	-8	7	0	-11	.
O=C(NCCCc1ccccc1)c1cccc(NC(=O)c2ccccc2)c1	2	-1	-8	-2	-1	7	.
O=C(C[C@@H]1C[C@@H]2c3cc(NC(=O)NC4CCCC4)ccc3O[C@@H]2[C@H](CO)O1)NC1CCCC1	.	.	.	.	.	2	.
O=C(N/N=C/c1ccc(OC(=O)c2ccco2)cc1)c1ccncc1	2	-2	-1	-2	1	-4	.
CO[C@H]1CN(C)C(=O)c2ccc(NC(=O)c3ccc(F)cc3)cc2OC[C@@H](C)N(C(C)=O)C[C@@H]1C	.	.	.	.	.	3	.
NC(=O)c1nc[nH]c1C(=O)Nc1cccc(NC(=O)c2cccc(C(F)(F)F)c2)c1	-2	1	27*	1	2	0	7
Cc1ccc(C)c(CN2C(=O)c3ccccc3S(=O)c3ccc(C(=O)NCCCN4CCCC4)cc32)c1 (centres undefined)	2	-4	25*	-2	1	-13	4
O=C(CO/N=C/c1c(Cl)cccc1Cl)NNC(=O)c1cccc(Cl)c1	1	1	43*	3	1	.	0
O=C(NC(=S)Nc1cccnc1Cl)c1ccco1	3	6	-7	2	2	3	.
O=C(C[C@@H]1CC[C@@H](NC(=O)CC2CC2)[C@@H](CO)O1)NCc1ccc(Cl)cc1	.	.	.	.	.	-2	.
CCN(CC)c1ccc2c(-c3ccc(S(=O)(=O)O)cc3S(=O)(=O)[O-])c3ccc(=[N+](CC)CC)cc-3oc2c1	0	11	63*	.	10	-52	.
Cc1ccc(-c2csc(/C=C3\SC(C)C(=O)N3CC(=O)Nc3ccccc3F)n2)cc1 (centres undefined)	-15	0	18*	-1	-6	3	0
COc1cc(NC(=O)c2cc(-c3cccnc3)nc3ccc(Br)cc23)cc(OC)c1	0	.	63*	3	-1	5	1
COc1ccc(CN(C)C[C@H]2Oc3c(NC(=O)NC4CCCCC4)cccc3C(=O)N([C@H](C)CO)C[C@H]2C)cc1	.	.	.	.	.	1	.
CCOC(=O)c1ccc2c(c1)sc(=NC(=O)c1ccco1)n2CCOC	-5	-7	-4	0	-1	15	.
COc1ccc(CCNC(=O)CCn2c(SCC#N)nc3ccccc3c2=O)cc1OC	.	-1	22*	-1	0	-6	1
SMILES	Rtt109 HAT inh	DYRK1A inh	dFosB act-1	SMARCA2 act	CDK5 p35 inh	esBAF inh	dFosB act-2
CN(C)C(=O)[C@@H]1[C@@H](CO)[C@@H]2Cn3c(ccc(C4=CCCC4)c3=O)[C@H]1N2S(=O)(=O)c1cn(C)cn1	.	.	.	.	.	-4	.
Cc1ccc(S(=O)(=O)N2CCCCC2)cc1NC(=O)c1c(-c2ccccc2)noc1C	9	.	18*	-2	-1	4	5
N[C@@H]1CC[C@H](CCn2cc(-c3ccccn3)nn2)O[C@H]1CO	.	.	.	.	.	5	.
COc1ccc(C)cc1NC(=O)CCC(=O)Nc1nnc(C2CCCCC2)s1	9	-3	40*	0	0	5	-8
CN1C(=O)/C(=C2\SC(N3CCCCCC3)=NC2=O)c2ccccc21	-22	-4	-19	4	-2	46*	.
COc1cc(OC)cc(C(=O)Nc2ccccc2-c2nnn(CC(=O)Nc3cc(C)on3)n2)c1	2	-3	95*	0	-3	0	5
CN(C)C(=O)c1ccc(NC(=O)CSc2nnc(-c3ccc4c(c3)OCO4)o2)cc1	13	-3	5	-1	2	2	.
CN(C)C=Nc1ncc2c3ccccc3n(CCN(C)C)c2c1C#N	13	17	33*	1	2	0	-3
Nc1c(C(=O)c2ccc(Cl)cc2)sc2nc3c(cc12)CCC3	0	-3	-5	5	0	.	.
C/C(=N\NC(=O)c1nnn(-c2nonc2N)c1-c1ccc2c(c1)OCO2)c1ccc(C)cc1	-3	-2	32*	-1	-1	-11	1
O=C(Nc1ccc(NC(=O)c2sc3ccccc3c2Cl)cc1Cl)c1ccco1	-7	-1	41*	0	-1	.	3
O=C(N/N=C/c1cccnc1)c1cc2c(ccc3ccccc32)o1	2	13	32*	-2	0	-15	-2
COc1cc(/C=C2\CC/C(=C\c3cc(OC)c(OC)c(OC)c3)C2=O)cc(OC)c1OC	1	4	-7	0	1	.	.
COc1ccc(C(=O)Nc2nnc(S(=O)(=O)Cc3ccccc3)s2)cc1	-4	-2	23*	0	0	.	7
